The supplement of paper PMC11417369
The full ranking holds about 25,000 sequences; the median of “ln(normalized median fluorescence intensity)” is about 9.3, and the highest 2% start at about 10. The entries come from a sample that favours the highest values as a whole.

System: PF3D7_0420300 AP2 domain 1 (GST-tagged)
Assay: gcPBM binding intensity (ln(normalized median fluorescence intensity)); higher = stronger DNA binding
How it was run: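 Alexa488 anti-GST antibody, scanned at 488 nm, detected GST-tagged P. falciparum DNA-binding domains that had been expressed in E. coli and incubated for 1 h on an Agilent 4 × 180k array. The array carried primer-extended double-stranded 36-bp intergenic genomic probes and negative controls. Binding intensity is the highest Masliner-normalised natural-log median intensity across replicate spots of either orientation of each probe.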

Sequence	gcPBM binding intensity (ln)
TTTTGTTATTATAAATAGTAACATTTGTGAATATAT [TGCATGCA_negctrl_site132]	8.92
ATACAGAAAAAAAACACACACACATAATATACATAC [CACACA_site1933]	10.1
GAAATAGAGAGACACACACACATATATTTATGTATT [CACACA_site7794]	9.93
CATACATATATTATTGCACACATATAAAATACCCCC [CACACA_site9292]	10.3
TTTTTTTTTTTTTTTGGTACACATTTTGGTTAATGG [XGTACX_site5109]	9.06
ATACTAAAGAAACACACACACATATATATATAGAAT [CACACA_site100]	10.3
ATATATATTTTTATTTGTACATAATTTTTTTTGTGA [XGTACX_site6378]	9.21
ATTATGCACGGACACACACACACACCCCTAAAAAAT [CACACA_site5426]	10.2
GGCATACACGAACACACACACACACGCACATATATA [CACACA_site6426]	10.3
TAATAATACCCAAGCACACACACACCCATATATATA [CACACA_site4831]	10
AAAAAAAAAAAAAACACACACACACCCATACCCATA [CACACA_site5577]	10.1
TTTTTATTTATTAATACACACACACCCACCCACAAA [CACACA_site7965]	10.1
TATATACATAAACACACACACACATATATATATATA [CACACA_site8707]	10.1
ATTATATATAAGAAGAGTACTGAATATGTGCAATAT [XGTACX_site4471]	9.55
AATGACAACCTTGTCACACATATATATATATATATA [CACACA_site5977]	9.17
GCATACATCAAGCACACACACACACGCACACGCACA [CACACA_site6311]	10.3
TTTTCATTAAGATACTTATAATAGTTTATTAGTAAA [CACACA_negctrl_site586]	8.77
TCATTCATATGTTACACACACACACGCACATAAAAA [CACACA_site7514]	10.3
AAAAAAAAAAAACACACACACACACTAGTACATACA [CACACA_site4551]	10.2
CAAAAATAAAAGAAATGTACAAAAAATAATAAAAAA [XGTACX_site6597]	9.43
TATATATATAGACACACACACACATATATATATATA [CACACA_site9366]	10
ATATTTCATCTAGCTACACACATATAATAAATTATT [CACACA_site4094]	9.53
CAAAAGAAGGTAAACACACACACACCCATACAAAAA [CACACA_site3765]	10.1

Sequence	gcPBM binding intensity (ln)
TTTTTTTCACAAAATACACACAATATATTTTATATC [CACACA_site1138]	9.25
AAAAAAAAAAAACACACACACACACCCAAATATATA [CACACA_site150]	10.1
TTATACTGTTTCAGAAAAATAAAGAATGAAAGTATT [XGTACX_negctrl_site230]	9.23
TTAAACCGTGGGAGCACACACACACCCCCACCCATA [CACACA_site331]	10.2
GTTCATAAATTAAACACACACACACGGCTGGATACC [CACACA_site7545]	10.1
ATAATACAATTTATAACACACACACTATAATACATA [CACACA_site8338]	9.97
TATATACCTATATACACACACATATATAAATAAATA [CACACA_site7341]	9.86
AATACACGCAGACACACACACAAAAAAAAAAAAAAA [CACACA_site6384]	9.61
TTTATTAATTTATAGTGTACATATTAATAATATATT [XGTACX_site7949]	9.09
GCTATAAATACAGACGCACACATATACATACAGATA [CACACA_site5778]	9.49
ATATATATATATGTATGTACATATTTTTTTTAACAC [XGTACX_site8475]	9.24
ATATATGTAATAAATAGTACACACACACATATATAT [XGTACX_site2817]	10.3
ACTTTATATTTTGAACGTACAAAAAAAAAATTATGT [XGTACX_site5588]	9.04
TACATAAATTAAAACACACACACACCCAAAAAAAAA [CACACA_site2261]	10.1
TTTAATCATATGTTATATAATAAGCCCCCCCCCCAA [CACACA_negctrl_site486]	10.4
AGACAGCGCACAAACACACAAACACCCACCCACATA [CACACA_site451]	10.2
TGAGTATATAAATACACACACATATATATATTTTAA [CACACA_site5130]	9.61
AAAAAAAAAAAATATACACACACACCGACACATAAA [CACACA_site9270]	10.1
TTGGTTATACAACACATGCACACGTAAATAAATATT [CACACA_site3841]	9.38
TAAATATATAAATACACACACATACACAAAAAAAAA [CACACA_site5890]	10.1
ATATATATAAAACACACACACACATGTTTTAAAACT [CACACA_site78]	10.2
ATAACTTGTATATATACACACACACCCTTTCTTTTT [CACACA_site8600]	10.1
